Screen size: about 360,000 compounds; about 16,000 (4.4%) were called active. About 9% were inconclusive and are not listed. Only a selection was taken, and actives are over-represented in it overall. Unmarked numbers belong to inactive results. Calls come from the whole dose curve; as a rule, active = well fitted inhibition curve with a large enough effect; inconclusive = small, poorly fitted or top-dose-only effect; inactive = no such curve, though single readings can be large or run the other way.

Results on 50 compounds are retold here after PubChem BioAssay AID504333 (National Center for Advancing Translational Sciences (NCATS), 2011).
% is set by controls: 0 for no effect and ±100 for the full control effect; potency is the fitted concentration of half-maximal effect.

Sequence of Bromodomain adjacent to zinc finger domain protein 2B (Homo sapiens) (Q9UIF8 whole entry, looked up, the tested form may be a part): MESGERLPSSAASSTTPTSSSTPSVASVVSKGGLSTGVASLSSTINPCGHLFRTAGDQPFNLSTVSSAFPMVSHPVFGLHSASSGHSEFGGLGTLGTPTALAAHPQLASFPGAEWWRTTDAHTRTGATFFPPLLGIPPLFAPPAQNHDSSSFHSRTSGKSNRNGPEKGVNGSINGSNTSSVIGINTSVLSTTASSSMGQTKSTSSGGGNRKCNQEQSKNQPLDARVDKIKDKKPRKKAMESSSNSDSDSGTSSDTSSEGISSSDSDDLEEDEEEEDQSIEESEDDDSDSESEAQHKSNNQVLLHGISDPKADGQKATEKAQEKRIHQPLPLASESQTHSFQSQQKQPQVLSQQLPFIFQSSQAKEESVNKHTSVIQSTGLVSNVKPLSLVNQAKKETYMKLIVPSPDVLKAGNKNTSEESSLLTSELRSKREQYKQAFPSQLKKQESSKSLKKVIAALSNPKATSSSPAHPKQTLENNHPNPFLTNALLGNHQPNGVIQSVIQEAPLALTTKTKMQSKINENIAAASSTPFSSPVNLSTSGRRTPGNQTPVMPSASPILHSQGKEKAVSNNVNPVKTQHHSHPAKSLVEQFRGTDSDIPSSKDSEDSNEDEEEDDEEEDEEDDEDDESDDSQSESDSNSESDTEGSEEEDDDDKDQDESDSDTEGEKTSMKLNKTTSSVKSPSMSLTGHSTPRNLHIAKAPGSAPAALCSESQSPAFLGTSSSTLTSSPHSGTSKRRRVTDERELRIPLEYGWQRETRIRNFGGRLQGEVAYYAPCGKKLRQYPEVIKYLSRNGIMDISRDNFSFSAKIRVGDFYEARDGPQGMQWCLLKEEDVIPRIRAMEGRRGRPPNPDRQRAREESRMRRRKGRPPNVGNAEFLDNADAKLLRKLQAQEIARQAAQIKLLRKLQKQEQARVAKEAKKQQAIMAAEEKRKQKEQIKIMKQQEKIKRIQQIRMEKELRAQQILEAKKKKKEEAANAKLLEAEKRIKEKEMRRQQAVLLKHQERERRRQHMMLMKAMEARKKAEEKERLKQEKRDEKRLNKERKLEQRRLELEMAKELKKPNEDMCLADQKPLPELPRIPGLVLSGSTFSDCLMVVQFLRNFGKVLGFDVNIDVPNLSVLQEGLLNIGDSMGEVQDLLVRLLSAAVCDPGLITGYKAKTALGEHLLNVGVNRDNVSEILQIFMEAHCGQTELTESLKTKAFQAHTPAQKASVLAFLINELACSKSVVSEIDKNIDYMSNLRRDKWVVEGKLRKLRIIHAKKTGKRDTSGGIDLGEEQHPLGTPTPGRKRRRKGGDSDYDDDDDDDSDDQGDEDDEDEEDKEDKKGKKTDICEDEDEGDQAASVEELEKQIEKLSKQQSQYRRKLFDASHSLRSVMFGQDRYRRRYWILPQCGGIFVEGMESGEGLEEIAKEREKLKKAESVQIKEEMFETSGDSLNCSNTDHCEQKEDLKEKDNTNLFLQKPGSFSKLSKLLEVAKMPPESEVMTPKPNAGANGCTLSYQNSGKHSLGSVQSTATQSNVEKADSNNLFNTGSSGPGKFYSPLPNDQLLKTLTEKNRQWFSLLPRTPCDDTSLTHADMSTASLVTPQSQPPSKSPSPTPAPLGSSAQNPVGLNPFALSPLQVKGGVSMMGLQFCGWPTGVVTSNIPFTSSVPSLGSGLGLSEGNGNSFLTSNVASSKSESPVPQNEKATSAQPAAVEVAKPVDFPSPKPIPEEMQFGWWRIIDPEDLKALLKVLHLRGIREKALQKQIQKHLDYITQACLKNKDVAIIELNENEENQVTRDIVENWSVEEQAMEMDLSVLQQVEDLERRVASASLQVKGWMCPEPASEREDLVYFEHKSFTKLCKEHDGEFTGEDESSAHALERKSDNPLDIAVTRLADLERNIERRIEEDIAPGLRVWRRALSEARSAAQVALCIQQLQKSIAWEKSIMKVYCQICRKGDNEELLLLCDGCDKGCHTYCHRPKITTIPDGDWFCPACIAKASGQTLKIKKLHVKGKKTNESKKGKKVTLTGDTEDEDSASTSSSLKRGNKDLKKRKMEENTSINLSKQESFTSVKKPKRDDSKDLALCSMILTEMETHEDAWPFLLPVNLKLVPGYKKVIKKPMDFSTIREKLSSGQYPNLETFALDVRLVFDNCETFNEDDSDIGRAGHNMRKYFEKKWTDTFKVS

This test has as its target Bromodomain adjacent to zinc finger domain protein 2B (Homo sapiens) (UniProt Q9UIF8). The test is described as follows: qHTS Assay for Inhibitors of BAZ2B. Note: nearly all actives have a fitted effect of over 60% in size. The note with it: AlphaScreen BAZ2B-H3K14Ac peptide displacement; series mostly up to 114 µM; activity change, negative = inhibition: at the top concentration. An excerpt:
BAZ2B (bromodomain adjacent to zinc finger domain, 2B) belongs to a family of ubiquitously expressed bromodomain containing proteins, which biological function has not yet been elucidated. […] The interaction of BAZ2B with ISWI mediated by the BAZ1 motif has recently been described. […] The protocol is based on the AlphaScreen (PerkinElmer) displacement assay developed by NCGC [5], but uses the peptide ligand Biot-H3K14Ac, a high affinity binding partner for BAZ2B, in an AlphaScreen format. Although AlphaScreen has significant advantages with its utility in a variety of epigenetic target assays, the primary screening data provided in this deposition should be used with caution due to the prevalence of screening artifacts. The top compound concentration tested was 110uM in this assay, which increases number of actives and potential artifacts. An AlphaScreen counterscreen is highly recommended to be run against any putative actives to eliminate non-specific artifacts. Alternatively, one can use other AlphaScreen assays in PubChem to filter out promiscuous hits. Eberharter, A. et al. ACF1 improves the effectiveness of nucleosome mobilization by ISWI through PHD-histone contacts. The EMBO journal 23, 4029-4039. 2004. PMID: 15457208 [2] Jones, M.H. et al. A novel family of bromodomain genes. Genomics 63, 40-45. 2000. PMID: 10662543 [3] Yasgar, et al. Compound Management for Quantitative High-Throughput Screening. JALA. 2008 Apr;13(2):79-89. PMID: 18496600 [4] Inglese, et al. Quantitative high-throughput screening: a titration-based approach that efficiently identifies biological activities in large chemical libraries. Proc Natl Acad Sci. 1;103(31):11473-8. 2006. PMID: 16864780 [5] Quinn et al. A chemiluminescence-based method for identification of histone lysine methyltransferase inhibitors. Mol Biosyst 6(5): 782-8. 2010. PMID: 20567762 [6] Baell,Holloway. New substructure filters for removal of pan assay interference compounds (PAINS) from screening libraries and for their exclusion in bioassays. J Med Chem. 53(7):2719-40. 2010. PMID: 20131845 NIH Molecular Libraries Probe Production Network [MLPCN] NIH Chemical Genomics Center [NCGC] Structural Genomics Consortium (SGC) NIH Grant: 5U54 MH084681-02
To each well of a 1,536w plate, 2ul of BAZ2B protein (final 50nM) and 1ul biotinylated histone peptide acetylated at Lys14 [b-H3(5-23)K14Ac] (final 50nM) were added in 1x PBS buffer, pH 7.4, containing 0.01% Tween-20, using a nanoliter dispenser. Formation of a protein-peptide complex proceeded at room temperature for 30 min. A Kalypsys pin-tool was employed to transfer 23 nL of library compound solution in DMSO to each well. Following a 30 min incubation of the protein-peptide complex with compounds at room temperature, a mixture of 40 ug/mL each streptavidin-coated donor and nickel chelate acceptor AlphaScreen beads (final 10 ug/mL) were added in a 1ul dispense for a final volume of 4ul. A brief centrifugation followed (1000rpm, 1 min) and were then incubated protected from the light for 20 min at room temperature. Plates were read on an EnVision multilabel plate reader using the 1,536 plate HTS AlphaScreen aperture (excitation time 80 ms, measurement time 240 ms).
(qHTS replaces the single test concentration by a dilution series.)
Regarding `CN1CCN(Cc2ccc(OC(F)(F)F)cc2)CC1`, the Potency is 56.2 µM (active).
For the compound `COC(=O)C1=C(c2ccccc2OCc2ccccc2)C[C@@H]2CC[C@H]1N2C(=O)NCc1ccc(OC)cc1`, the “activity change, negative = inhibition” value is -6.25%.
Take `O=C(Cc1ccccc1[N+](=O)[O-])N1CCN(Cc2ccc3c(c2)OCO3)CC1`: the “activity change, negative = inhibition” value was -28.5%.
For `CN1C2C=C(N(C(=O)c3ccc(Cl)cc3)c3ccccc3)CC1CC2` (stereo not given), the “activity change, negative = inhibition” value was -15.3%.
On to `Cc1ccccc1N1C(=O)NC(=O)/C(=C\c2cc(C)n(C)c2C)C1=O`, for which the “activity change, negative = inhibition” value is -31%.
Turning to `Fc1ccc(N2CCN(Cc3ccc4c(c3)OCO4)CC2)cc1`, the Potency was 56.2 µM (active).
`COc1ccc(CN2C(=O)NC(=O)/C(=C\c3ccc(OC)c(OC)c3OC)C2=O)cc1`: the “activity change, negative = inhibition” value is -35.5%.
`CCN(CC)c1ccc([N+](=O)[O-])c2cccnc12`: the Potency was 28.2 µM (active).
The same measure, in the same setting: next, `c1cc2c(cc1CCNC1CCCCCC1)OCO2`: 17.8 µM (active).
In the case of `COc1ccc2[nH]c3c(c2c1)CCN[C@H]3C`, the Potency is 44.7 µM (active).
Take `Cc1cccc(Cn2cccc(C(=O)Nc3ccc4c(c3)OCCO4)c2=O)c1`: the “activity change, negative = inhibition” value was -2.38%.
For `COc1ccc(N2C(=O)/C(=C/c3ccco3)C(=O)NC2=S)cc1`, the Potency was 3.55 µM (active).
Turning to `O=C(O)COc1ccccc1/C=C1\C(=O)NC(=O)N(CCC2=CCCCC2)C1=O`, the “activity change, negative = inhibition” value was -19.3%.
With `C/C(CCc1c[nH]c2ccccc12)=N\O`, the “activity change, negative = inhibition” value is -0.449%.
Still for that read-out and setting: next, `CN(C)C(=O)Oc1ccc(NC(=O)N2CCOCC2)cc1`: -4.05%.
`O=c1c2ccccc2nc(/C=C/c2ccc(F)cc2)n1-c1ccccc1O`: the “activity change, negative = inhibition” value is -12.3%.
In the case of `COc1ccc(-c2nn(CCC#N)cc2C(=O)Nc2ccc(C(C)=O)cc2)cc1`, the “activity change, negative = inhibition” value was 0.868%.
On to `Cc1cccc(-n2c(O)c(C=NC34CN5CN(CN(C5)C3)C4)c(=O)[nH]c2=O)c1`, for which the “activity change, negative = inhibition” value is -4.42%.
For the compound `Cn1c(O)c(C(=Nc2ccc(F)cc2)c2ccccc2)c(=O)n(C)c1=O`, the “activity change, negative = inhibition” value was -8.76%.
The same measure, in the same setting: then `Cc1ccc2c(c1)=C/C(=C\c1c(O)[nH]c(=O)[nH]c1=O)C(=O)N=2`, with -11.9%.
As for `Cc1nn(-c2ccccc2)c(C)c1NC(=O)COC(=O)Cc1ccccc1`, the “activity change, negative = inhibition” value was -2.34%.
Same read-out and setting: next, `CNC(=O)O/N=C(\N)Cc1csc2ccccc12`: -3.28%; `CN(C)C(=O)Oc1ccc(OCc2cccc[n+]2C)cc1`: -2.06%.
As to `CC/C(=N\NC(=O)c1ccccc1O)c1c(O)n(Cc2ccccc2)c(=O)[nH]c1=O`, the “activity change, negative = inhibition” value is 3.69%.
As to `c1cc2c(cc1[C@H]1OC[C@H]3[C@@H]1CO[C@@H]3c1ccc3c(c1)OCO3)OCO2`, the “activity change, negative = inhibition” value is 2.2%.
Turning to `COC(=O)C1=C(c2ccc(F)cc2F)C[C@@H]2CC[C@H]1N2C(=O)NC1CC1`, the “activity change, negative = inhibition” value is 11.4%.
Regarding `CN1CCN(Cc2ccccc2C(F)(F)F)CC1`, the “activity change, negative = inhibition” value is -2.16%.
As for `Cc1cc(C(=O)OCC(=O)Nc2c(F)cccc2F)c(C)n1C1CC1`, the “activity change, negative = inhibition” value was 10.6%.
Turning to `O=C1N=c2ccccc2=C/C1=C\c1c(O)[nH]c(=S)[nH]c1=O`, the “activity change, negative = inhibition” value was 5.91%.
Regarding `Cn1cc(C(=O)OCC(=O)N2CCCC2)c2ccccc21`, the “activity change, negative = inhibition” value is -1.93%.
As for `COC(=O)C1=C(c2ccc(F)cc2OCc2ccccc2)C[C@@H]2CC[C@H]1N2C(=O)NCc1ccc(OC)c(OC)c1`, the “activity change, negative = inhibition” value is -9.47%.
On to `O=C(O)CCn1cc(C=C2C(=O)NC(=S)NC2=O)c(-c2cccc(Br)c2)n1`, for which the Potency is 79.4 µM (active).
With `COc1ccc(CNCCc2ccc3c(c2)OCO3)c(OC)c1OC`, the Potency was 50.1 µM (active).
Regarding `CCC(=NCc1ccco1)c1c(O)n(Cc2ccccc2)c(=O)[nH]c1=O`, the Potency was 50.1 µM (active).
`COC(=O)C1=C(c2ccc(F)cc2OCc2ccccc2)C[C@@H]2CC[C@H]1N2C(=O)NCc1ccc(Cl)cc1`: the “activity change, negative = inhibition” value is 3.65%.
Turning to `c1cncc(CNCCc2c[nH]c3ccccc23)c1`, the “activity change, negative = inhibition” value was -22%.
Turning to `O=C(COc1ccc2ccccc2c1)N1CCN(Cc2ccncc2)CC1`, the “activity change, negative = inhibition” value was 53.5%.
Regarding `CCCCn1c(=O)c(C(=O)Nc2ccccc2Cl)c(O)c2ccccc21`, the “activity change, negative = inhibition” value is 9.08%.
Still for that read-out and setting: next, `COc1cccc(C(=O)N2C[C@H]3C[C@@H](C2)c2cccc(=O)n2C3)c1`: -20.1%.
Consider `COc1ccc(CNCCc2c[nH]c3ccccc23)cc1OC`, for which the Potency was 50.1 µM (active).
With `O=C(NC(=S)N1C[C@H]2C[C@H](C1)c1cccc(=O)n1C2)c1ccc(F)cc1`, the “activity change, negative = inhibition” value was -11.4%.
Regarding `c1ccc(CC2CCCCN2)cc1` (stereo not given), the “activity change, negative = inhibition” value is 3.56%.
Still for that read-out and setting: then `C=CCN(CC=C)C(=O)Nc1ccc(OCC)cc1`, with -21.3%.
Same read-out and setting: then `O=c1[nH]c(=O)n(CCc2ccccc2)c(O)c1/C=N/N1CCOCC1`, with 1.1%; and `COc1ccc(N=Cc2c(O)n(C)c(=O)[nH]c2=O)cc1`, with 0.618%; and `C[C@@H]1CC[C@@]2(OC1)O[C@H]1C[C@H]3[C@@H]4CC=C5C[C@@H](O)[C@H](O)C[C@]5(C)C4CC[C@]3(C)[C@H]1[C@@H]2C` (stereo not given in full), with 19.8%.
The same measure, in the same setting: next, `COc1cc(Cn2c(N)c(C(=O)NCc3ccco3)c3nc4ccccc4nc32)cc(OC)c1OC`: -13.2%.
Regarding `O=c1[nH]c(=O)n(CCc2ccc(F)cc2)c(O)c1/C=N/N1CCCCC1`, the “activity change, negative = inhibition” value was -2.13%.
With `CCCCCn1c(=O)c(C(=O)NCc2ccccc2)c(O)c2ccccc21`, the “activity change, negative = inhibition” value is 55.7%.
`COC(=O)C1=C(c2c(C)noc2C)C[C@@H]2CC[C@H]1N2C(=O)NCc1ccc2c(c1)OCO2`: the “activity change, negative = inhibition” value was -0.66%.
